Compound activity (PubChem BioAssay)
Most compounds without a hit are left out; they make up all but 12% or so of the library.
JMJD2A Tudor inh: qHTS Assay for Inhibitors of JMJD2A-Tudor Domain; Lysine-specific demethylase 4A (Homo sapiens), O75164; AlphaScreen JMJD2A-Tudor / H3K4me3 peptide binding; Potency, µM (doses to about 114 µM), for inactives: top-dose activity change, negative = inhibition, usual class: inhibitors; hit rate 4.4% among 390,000; AID 504339, 2011; also: % is scaled to controls: 0 for no effect and ±100 for the full control effect; nearly all actives have a fitted effect of over 50% in size
L3MBTL1 inh: qHTS Assay for the Inhibitors of L3MBTL1 | hit rate 0.66% among 230,000 | Potency, µM (highest dose often 57.1 µM), for the others: at the top dose activity, negative = inhibition, most hits filed as inhibitors | AlphaScreen L3MBTL1–H3K9me1 peptide binding | Lethal(3)malignant brain tumor-like protein 1 (Homo sapiens), Q9Y468; also: % is scaled to controls: 0 for no effect and ±100 for the full control effect; nearly all actives have a fitted effect of over 60% in size
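L3MBTL1 (50 nM) pre-complexed 30 min with biotinylated H3(1-15)K9me1 peptide (75 nM), then compounds added for 30 min at room temperature; AlphaScreen streptavidin donor/nickel chelate acceptor beads (10 ug/mL final) read after 30 min dark incubation.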
HP1b chromo inh: HTS for Inhibitors of HP1-beta Chromodomain Interactions with Methylated Histone Tails; AlphaScreen HP1-beta / biotin-H3K9me3 peptide binding; AID 540317, 2011; hit rate 0.56% among 390,000; Potency, µM (titrated, usually from 114 µM), inactives show at the top dose activity change, negative = inhibition, usual class: inhibitors; also: nearly all actives have a fitted effect of over 70% in size
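AlphaScreen: HP1-beta (50 nM) preformed 30 min with biotin-H3(1-18)K9me3 peptide (50 nM) in PBS pH 7.4, 0.01% Tween-20. Compound added for 30 min at RT, then streptavidin donor/nickel chelate acceptor beads (10 ug/mL) for 30 min.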
Sfp PPTase inh: qHTS Assay for Inhibitors of Bacillus subtilis Sfp phosphopantetheinyl transferase (PPTase) | 4'-phosphopantetheinyl transferase ffp (Bacillus subtilis), Q9F4F7 | Biochemical Sfp PPTase activity, qHTS | Potency, µM, for the others: largest response in the series, negative = inhibition, most hits filed as inhibitors | hit rate 3.5% among 310,000 | AID 1490, 2009;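 also: the enzyme is Sfp with the accession as filed and its product quenches rhodamine fluorescence; 0% = enzyme reaction without inhibitor and -100% = no enzyme wells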
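After 15 min at room temperature with compound, 15 nM Sfp received 5 uM rhodamine-CoA plus 12.5 uM BHQ-2-ybbR (50 mM Hepes pH 7.6, 10 mM MgCl2). Rate came from the fluorescence difference over 30 min, ex 525/em 598 nm.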
G9a inh: qHTS Assay for Inhibitors of Histone Lysine Methyltransferase G9a. Histone-lysine N-methyltransferase EHMT2 (Homo sapiens), Q96KQ7. G9a H3K9 monomethylation, AlphaScreen, 2 h. Potency, µM (highest dose often 102 µM), for the others: top-dose activity, negative = inhibition, usual class: inhibitors. hit rate 8.8% among 350,000. AID 504332, 2011; also: % is scaled to controls: 0 for no effect and ±100 for the full control effect; nearly all actives have a fitted effect of over 75% in size
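G9a (20 nM) preincubated 15 min RT with compounds, then 500 nM biotinylated H3K9 peptide and 20 uM SAM added; 2 h RT reaction. Monomethyl-H3K9 product detected by AlphaScreen with anti-H3K9me1 antibody, streptavidin donor and anti-rabbit IgG acceptor beads.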
BAZ2B inh: qHTS Assay for Inhibitors of BAZ2B; Bromodomain adjacent to zinc finger domain protein 2B (Homo sapiens), Q9UIF8; AlphaScreen BAZ2B-H3K14Ac peptide displacement; Potency, µM (highest dose often 114 µM), inactives show at the top dose activity change, negative = inhibition, actives largely listed as inhibitors; hit rate 4.4% among 360,000; also: % is scaled to controls: 0 for no effect and ±100 for the full control effect; nearly all actives have a fitted effect of over 60% in size
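Inhibition is scored as reduced AlphaScreen emission. The BAZ2B/b-H3(5-23)K14Ac complex (50 nM each) in PBS pH 7.4, 0.01% Tween-20 meets compound (up to 110 uM) for 30 min at RT before bead addition.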
* marks the source's active call; other numbers are inactive results; ? = inconclusive; / = not tested or not shown; ! = a repeat was not active; [ ] = dose if it differs, or a comment. Calls follow the shape of the dose curve; as a rule, active = well fitted curve in the direction sought with a large enough effect; inconclusive = small, poorly fitted or top-dose-only effect, or another doubt; inactive = no such curve, though single readings can be large; an effect the other way counts as inactive or inconclusive. Potency is read from the fitted curve at half-maximal effect.

SMILES	JMJD2A Tudor inh	L3MBTL1 inh	HP1b chromo inh	Sfp PPTase inh	G9a inh	BAZ2B inh
CCOc1ccc2nc(N(CCN(C)C)C(=O)c3cc4ccccc4cc3OC)sc2c1	40µM*	/	?	?	50µM*	?
COc1ccc(CCN(C)C(=O)C2CC(=O)N(Cc3ccc(C)cc3)C2)cc1OC (stereo unspecified)	-3%	-2%	26%	/	0%[59 µM]	4%
Cc1ccn2c(=O)cc(CSc3nnc(C)s3)nc2c1	5%	/	21%[57 µM]	/	6%[59 µM]	4%
COc1cc(/C=N/n2c(-c3cc(C)[nH]n3)n[nH]c2=S)cc(OC)c1O	3.5µM*	-4%	?	28µM*	5µM*	?
CCc1cc2c(=O)n(Cc3ccco3)c(SCC(=O)N3CCCc4ccccc43)nc2s1	-18%	-15%	2%	45µM*	-6%[59 µM]	-8%
NCCN(Cc1ccc(Cl)c(Cl)c1)c1ccc(Br)cn1	-22%	/	23%	/	/	/
COc1ccccc1CCNC(=O)Cn1ccc2cc(S(=O)(=O)N3CCCCC3)ccc21	-22%	/	-1%	/	-31%[59 µM]	-12%
O=C(NCCCn1ccnc1)Nc1ccc(Cl)cc1	-22%	-1%	2%	-11%	1%	-35%
COc1ccc(/C=N/n2c(-c3cc(C)[nH]n3)n[nH]c2=S)cc1	3.5µM*	-6%	?	-28%	2.2µM*	-27%
O=C(CCCN1C(=O)/C(=C/c2ccc(F)cc2)SC1=S)NCCCn1ccnc1	?	/	?	-3%	?	22µM*
CCOc1cccc(NC(=O)CSc2sc3c(O)cc(=O)[nH]c3c2C#N)c1	-15%	/	13%	35µM*	?	-27%
COc1ccc(CCC(=O)OCC(=O)c2c(N)n(CC(C)C)c(=O)n(C)c2=O)cc1	-14%	/	10%	5%	79µM*	?
CCCCCCCCCCCCCCCC(=O)C1=C(O)C(CO)OC1=O (stereo unspecified)	/	/	/	-8%	10µM*	/
O=[N+]([O-])c1ccc(N/N=C2\CC3CC=CC23)cc1 (stereo unspecified)	?	/	16%	-6%	45µM*	?
Cc1nn(Cc2ccc(C(=O)Nc3nccs3)cc2)c(C)c1Cl	-28%	1%	32%	-24%	45µM*	-1%
CCOc1cc(NC(=O)c2ccco2)c(OCC)cc1NC(=O)Cc1ccc(OC)c(OC)c1	-34%	-1%	4%	19%	18%[59 µM]	-26%
N=c1c2c(-c3ccccc3)c(-c3ccccc3)n(Cc3ccco3)c2ncn1CCCn1ccnc1	?	-14%	-23%	-7%	?	?
O=C(CSc1nnc(-c2ccc(Cl)cc2)n1Cc1ccco1)Nc1ccc2c(c1)OCCO2	-33%	-28%	3%	32µM*	45µM*	-1%
Cc1ccc(Sc2ccc(N3CCCC(C(=O)Nc4ccc(F)cc4)C3)nn2)cc1 (stereo unspecified)	-12%	/	26%	/	-1%[59 µM]	3%
Fc1ccc([C@H]2CCNC[C@H]2COc2ccc3c(c2)OCO3)cc1	/	/	/	-21%	/	/
COc1ccc(CCNC(=O)c2cc(-c3ccc(C)cc3)nc3n[nH]c(-c4ccc(F)cc4)c23)cc1OC	-15%	/	40%	/	40%[59 µM]	7%
COc1ccc(NC(=O)CN(C)C(=O)c2ccccc2Sc2ncnc3sc(C)c(C)c23)cc1	-19%	?	29%	/	35µM*	-21%
Cc1ccc2cc(C(=O)O)c(C)nc2c1	-7%	4%	33%	-21%	50µM*	?
Cc1nc(NC(=O)c2ccccc2)sc1-c1csc(Nc2cccc(Cl)c2)n1	/	-19%	/	2%	50µM*	?
CCn1nc(-c2ccccc2)c(-c2ccccc2)c(C(=O)Nc2ccccc2C(N)=O)c1=O	-16%	/	32%	/	0%[59 µM]	-18%
SMILES	JMJD2A Tudor inh	L3MBTL1 inh	HP1b chromo inh	Sfp PPTase inh	G9a inh	BAZ2B inh
O=C(Nc1sc2c(c1C(=O)NCC1CCCO1)CCC2)c1cc(=O)c2cc(Cl)ccc2o1 (stereo unspecified)	-7%	/	11%	/	-4%[59 µM]	-15%
Cc1cccc(NC(=O)CSc2nnc(CNC(=O)c3ccco3)o2)c1	-2%	/	55%	3%	11µM*	-11%
Cc1ccc(-c2nnc3ccc(SC(C)C(=O)O)nn23)cc1 (stereo unspecified)	40µM*	5%	?	?	3.5µM*	-30%
O=C1C=C(C2CCCCC2)C(=O)c2ccccc21	40µM*	/	?	/	/	/
Cn1c(SCc2cccc(F)c2)nnc1-c1ccccn1	79µM*	-4%	19%	10%	1%[59 µM]	71µM*
CCOc1ccc(-n2c(COc3ccc(C)cc3)nnc2SCC(N)=O)cc1	-17%	-10%	1%	-4%	-8%[59 µM]	-32%
c1ccc(Oc2nc(NC3CCCCC3)c3[nH]cnc3n2)cc1	/	/	/	-16%	-23%[59 µM]	/
Cc1ccc(/C(=C\CN2CCCC2)c2ccccn2)cc1	-6%	/	/	-10%	7.5µM*!	-16%
Cc1ccccc1NC(=O)Cn1c(CCC(=O)O)ccc1-c1cccs1	-17%	8%	10%	-21%	-36%	?
Cc1ccc(C)c2c(N)c3c(nc12)CCCCC3 (tested in a mixture with another compound)	-4%	/	31%	-1%	45µM*	-4%
CCOCCc1nn2c(=O)cc(COC(=O)c3ccccc3NC(=O)C3CCCCC3)nc2s1	-3%	/	30%	/	0%[12.7 µM]	-5%
NC(=O)c1cccc2ccccc12	-6%	8%	27%	20%	/	4%
CCOc1ccc(N2C(=O)CC(N(CCc3ccc(S(N)(=O)=O)cc3)C(C)=O)C2=O)cc1 (stereo unspecified)	-15%	/	2%	8%	?	-26%
Cc1ccc(CN2CCN(/N=C/c3ccc(C(=O)O)cc3)CC2)c(C)c1	-11%	-8%	8%	14%	?	?
CCc1nnc(NC(=O)c2csc3c2CCC(C)C3)s1 (stereo unspecified)	/	3%	/	24%	11%	-14%
S=C(c1ccc(Br)cc1)N1CCN(Cc2ccccc2)CC1	?	-15%	-35%	11µM*	/	?
CC(C)COCC(CN(Cc1ccccc1)c1ccccc1)N1CCCC1 (stereo unspecified)	-3%	/	35%	-19%	10µM*!	?
Cc1ccc(NC(=O)CSCc2cc(=O)c3ccccc3[nH]2)c(C)c1	-7%	/	25%[57 µM]	/	13%[59 µM]	11%
COc1cc(/C=C2/C(=O)N(c3ccc(Br)cc3)N=C2C)cc(OC)c1OC	35µM*	/	-35%	?	50µM*	40µM*
